Source: paper PMC10726135, “HNF4α isoforms regulate the circadian balance between carbohydrate and lipid metabolism in the liver”
Whole data set: some 18,000 sequences, median “log2 normalized intensity” near 0.36, cut for the highest 2% near 7.3. Only a selection was taken, and the highest values are over-represented in it overall.

Biological target: T1, HNF4alpha8 (COS-7 nuclear extract) (Homo sapiens, UniProt P41235-5 1-452)
T1 sequence: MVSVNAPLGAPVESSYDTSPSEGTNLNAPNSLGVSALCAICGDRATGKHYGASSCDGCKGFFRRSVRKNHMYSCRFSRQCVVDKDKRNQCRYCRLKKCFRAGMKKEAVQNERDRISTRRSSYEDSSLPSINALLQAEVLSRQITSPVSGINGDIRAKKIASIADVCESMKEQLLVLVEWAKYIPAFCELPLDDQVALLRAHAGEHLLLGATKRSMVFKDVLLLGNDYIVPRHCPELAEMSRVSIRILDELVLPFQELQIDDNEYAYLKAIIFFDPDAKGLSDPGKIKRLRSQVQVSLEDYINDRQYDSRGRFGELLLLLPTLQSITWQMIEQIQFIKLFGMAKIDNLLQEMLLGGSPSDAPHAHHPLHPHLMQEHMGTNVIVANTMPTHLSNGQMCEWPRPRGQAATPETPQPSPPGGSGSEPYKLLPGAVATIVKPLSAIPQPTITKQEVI
Assay: protein-binding microarray; COS-7 nuclear extract on double-stranded Agilent 4x180k PBM; binding buffer, salt, pH and temperature not given in the material; high values mean tight binding
Details: chain copies: 2; label: 3' end of strand 1 on the slide; dsDNA, one strand shown
Outline: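 Using CaPO4, COS-7 cells were transiently transfected with a human HNF4α isoform expression vector, and their nuclear extracts were applied to a custom Agilent SurePrint G3 4x180k double-stranded oligonucleotide array (~60 nt; ~44,000 test sequences in quadruplicate). Bound HNF4α was imaged at 2-µm resolution with an Agilent G2565CA scanner. Agilent software supplied the background-corrected, normalized gProcessedSignal that serves as the binding signal.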

| Sequence | binding signal [log2 normalized intensity] |
| --- | --- |
| AGGGGCTATTTCTGACCTTTGCACCAGAGAGCCTAGGGAGATTAGAGTATCGGTCGA | 7.69 |
| GGACAAAGTTCCCCGGGCAGCTGTGTTTGCGCCTAGGGAGATTAGAGTATCGGTCGA | 0.702 |
| AGCAAACACAAACTATGACCTTTGAAACTTGCCTAGGGAGATTAGAGTATCGGTCGA | 7.82 |
| ATCCTGCAGTTCCTGATCTTTGACCTGGAGGCCTAGGGAGATTAGAGTATCGGTCGA | 6.23 |
| CCTGACCTGCCCTTTGTCCCTCCTGCTAGTGCCTAGGGAGATTAGAGTATCGGTCGA | 3.93 |
| TATCTGGTTCAAAGGTCATTTCTGCTTGCAGCCTAGGGAGATTAGAGTATCGGTCGA | 6.43 |
| CTTTGTTTACTTAACCTTTGATCATATGCAGCCTAGGGAGATTAGAGTATCGGTCGA | 5.75 |
| TCCTCTATCTTCAAAGCCAGCAACGGTGAGGCCTAGGGAGATTAGAGTATCGGTCGA | 0.0395 |
| CTTCAAGTCAGTCAAAATGAATAGTCCTTTGCCTAGGGAGATTAGAGTATCGGTCGA | 0.855 |
| CGGTCAGCTGCTTGACTTAGTACATGGCCTGCCTAGGGAGATTAGAGTATCGGTCGA | 0.903 |
| AGTGACCCTGTCTCTCAGTCTCTGTGGGAGGCCTAGGGAGATTAGAGTATCGGTCGA | 1.23 |
| GGATCCTTGGAGGACCTTGGGTTCATTTTAGCCTAGGGAGATTAGAGTATCGGTCGA | 2.86 |
| CCATTTTGGACTTTGACCTCCAAAATTATAGCCTAGGGAGATTAGAGTATCGGTCGA | 10.9 |
| TTTTTTTTTTGAGATGGAATCTTGCCCTGTGCCTAGGGAGATTAGAGTATCGGTCGA | 3.54 |
| AGATAAGACAAGCTCTGTTTGTTTTGTTACGCCTAGGGAGATTAGAGTATCGGTCGA | 1.26 |
| CCTGACCCCCAGTGGAATGTGCCCTTTGACGCCTAGGGAGATTAGAGTATCGGTCGA | 5.75 |
| CCAGTTCTTTTGACCTTTGCCTCATTCTTAGCCTAGGGAGATTAGAGTATCGGTCGA | 7.02 |
| AATCAAACTGAACTTTGAAACAAGCCCATCGCCTAGGGAGATTAGAGTATCGGTCGA | 3.87 |
| CCTTTGGTGCCTCTTTTTTCTTGTTGACTTGCCTAGGGAGATTAGAGTATCGGTCGA | 1.91 |
| AGTCTGCTCAAGTCTTTTAGAATGTGGATGGCCTAGGGAGATTAGAGTATCGGTCGA | 1.71 |
| TTAGCCCAGTGAGACCCATTTTGGACTTTGGCCTAGGGAGATTAGAGTATCGGTCGA | 7.42 |
| ATGGCCAGCCTTTGGACTTTGAACTGCAACGCCTAGGGAGATTAGAGTATCGGTCGA | 10.1 |
| ATCTCATCCTGTGACCAAGAATGTCTAACCGCCTAGGGAGATTAGAGTATCGGTCGA | -0.428 |
| CTGCTTCGGCCTTTGACCTCGTGATAACGAGCCTAGGGAGATTAGAGTATCGGTCGA | 5.83 |
